Reference: PubChem BioAssay (NCATS)
Where “and” joins values, the source holds several entries; their conditions need not be identical. Identical values can stand only once. Inconclusive results are not listed. Calls of active or inactive are those of the source. Calls come from the whole dose curve; as a rule, active = well fitted inhibition curve with a large enough effect; inconclusive = small, poorly fitted or top-dose-only effect; inactive = no such curve, though single readings can be large or run the other way.

Assay: Primary qHTS for inhibitors of nuclear receptor binding SET domain protein 2 (NSD2) in an RCH-ACV wild type WT cells (2C) (AID 1645877); note: nearly all actives have a fitted effect of over 70% in size
Details: RCH-ACV (leukaemia line) NSD2 WT (2C) viability, CellTiter-Glo, 72 h; series mostly up to 44.9 µM
Potency is the fitted concentration of half-maximal effect.

Row | Structure (SMILES) | Potency
1 | CNC1CCC(N(Cc2cccc(-c3ccncc3)c2)C(=O)c2sc3ccccc3c2Cl)CC1 (stereo unspecified) | 5.78 µM (active) and 7.42 µM (active)
2 | CNC(=O)c1c(-c2ccc(F)cc2)oc2cc(N(CCO)S(C)(=O)=O)c(C3CC3)cc12 | inactive
3 | O=C(CC12CC3CC(CC(C3)C1)C2)Nc1cccc2nc(NCCNCCO)ccc12 | 20.9 µM (active)
4 | Cc1ccccc1C(C(=O)NC1CCCCC1)N(C(=O)CNc1ccc(C#N)cc1)c1cccc(F)c1 (stereo unspecified) | inactive
5 | c1cc(OCCN2CCCCC2)cc(-c2n[nH]c3ccc(-c4ncn[nH]4)cc23)c1 | 13.2 µM (active)
6 | CC(C)C[C@@H](C(=O)N[C@H](C(=O)OC1CCCC1)c1ccccc1)[C@H](O)C(=O)NO | 14.8 µM (active)
7 | CN(C)c1nc(Cc2ccc(NC(=O)c3ccc(C(F)(F)F)cc3)cc2)nc(N(C)C)c1CC(=O)O | inactive
8 | CCC(=O)N1CCN(c2ccc(-n3c(=O)ccc4cnc5ccc(-c6cnc7ccccc7c6)cc5c43)cc2C(F)(F)F)CC1 | 13.3 nM (active) and 20.4 nM (active)
9 | CCn1c(-c2nonc2N)nc2cncc(CNC3CCNCC3)c21 | 11.5 µM (active)
10 | C[C@@]1(c2cc(-c3cncnc3)c(F)cc2F)CCSC(N)=N1 | inactive
11 | COc1cc(Nc2nc3ccccc3nc2NS(=O)(=O)c2ccc(NC(=O)c3ccc(C)c(OC)c3)cc2)cc(OC)c1 | inactive
12 | Cc1cn([C@@H]2C[C@@H](O)[C@H](CO)O2)c(=O)[nH]c1=O | inactive
13 | Clc1ccc(C2(c3ccc(-c4cn[nH]c4)cc3)CCNCC2)cc1 | 1.83 µM (active) and 2.35 µM (active)
14 | Cc1cnc(Nc2cccc(CN3CCOCC3)c2)nc1Nc1cccc(S(=O)(=O)NC(C)(C)C)c1 | 0.515 µM (active)
15 | Cc1nn(Cc2ccccc2Cl)c(C)c1CN(C)CC(O)COc1ccc(Cl)cc1 (stereo unspecified) | 14.8 µM (active)
16 | CCc1cccc(CC)c1NC(=O)N1Cc2[nH]nc(NC(=O)c3ccc(N4CCN(C)CC4)cc3)c2C1 | 409 nM (active) and 468 nM (active)
17 | Nc1ccc(-c2ccc3ncc4ccc(=O)n(-c5cccc(C(F)(F)F)c5)c4c3c2)cn1 | 20.9 nM (active) and 18.4 nM (active)
18 | CC(C)(C)c1nc(-c2cccc(NS(=O)(=O)c3c(F)cccc3F)c2F)c(-c2ccnc(N)n2)s1 | 4.68 µM (active)

Row | Structure (SMILES) | Potency
19 | Cc1ccccc1C(=O)c1ccc(Nc2ccc(Br)cc2N)cc1Cl | 10.5 µM (active) and 9.2 µM (active)
20 | NS(=O)(=O)c1cc(Cl)c(Cl)c(S(N)(=O)=O)c1 | inactive
21 | Cc1cccc2c1CC[C@H](CN1CCC(c3c(Cl)cccc3Cl)CC1)C[C@@H]2O | 7.28 µM (active)
22 | Cn1cnc(-c2cc3nccc(Oc4ccc(NC(=S)NC(=O)Cc5ccccc5)cc4F)c3s2)c1 | 5.78 µM (active) and 3.32 µM (active)
23 | COc1cc2nccc(Oc3ccc(NC(=O)Nc4cc(C)on4)c(Cl)c3)c2cc1OC | 728 nM (active) and 4.17 µM (active)
24 | CN1CCC(COc2cnc(-c3cccc(Cn4nc(-c5cccc(C#N)c5)ccc4=O)c3)nc2)CC1 | 10.5 µM (active) and 16.3 µM (active)
25 | O=C(c1ccc(C(=O)N2CCC(N3CCCC3)CC2)c(Nc2ccccc2)c1)N1CCC(N2CCCC2)CC1 | inactive
26 | Cc1cnc(CNC(=O)c2c(=O)c3ccc(N4CCCN(C)CC4)nc3n3c2sc2ccccc23)cn1 | 0.121 µM (active)
27 | CNC(=O)c1ccc2c(C(=Nc3cccc(CN(C)C)c3)c3ccccc3)c(O)[nH]c2c1 | 16.6 µM (active)
28 | O=C(Nc1ccc(OC(F)(F)F)cc1)c1sccc1NCc1ccnc2ccccc12 | 18.6 µM (active)
29 | CC(C)CNc1ccnc(NCc2csc(-c3ccccc3)n2)n1 | 8.33 µM (active)
30 | CCN1CCN(c2ccc(Nc3cc(N(C)C(=O)Nc4c(Cl)c(OC)cc(OC)c4Cl)ncn3)cc2)CC1 | inactive
31 | CN1CCN(c2cccc(Nc3nc4c(-c5ccc(S(C)(=O)=O)cc5)cccn4n3)c2)CC1 | 1.63 µM (active) and 8.33 µM (active)
32 | Cn1c(=O)c(-c2c(Cl)cccc2Cl)cc2cnc(Nc3cccc(C(=O)O)c3)nc21 | inactive
33 | CNC(=O)c1cc(Oc2ccc(NC(=O)Nc3ccc(Cl)c(C(F)(F)F)c3)c(F)c2)ccn1 | 18.3 µM (active)
34 | CCN1C[C@H](C)n2c(c(O)c3c(=O)n(Cc4ccc(F)c(Cl)c4)nc(C(=O)NC)c32)C1=O | inactive
35 | COc1ccc(CCC(=O)Nc2nc3ccc(Cl)cc3s2)cc1OC | inactive
36 | NS(=O)(=O)c1ccc(Nc2nc(OCC3CCCCC3)c3[nH]cnc3n2)cc1 | 13.2 µM (active)
